Reference: PubChem BioAssay (NCI)
This is part of a sample that, as a whole, favours compounds with a hit. Of some 83,000 tested, about 20% had one in any assay.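 Compound tested at a single concentration for 48 hours in 96-well plates; a percent growth value below 10 was scored as active.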 Calls of active or inactive are those of the source.

Tests used:
Assay in all cases: NCI-60 one-dose screen, 48 h (100 = growth as untreated, 0 = no growth, -100 = all killed)
Conditions in all cases: 10 µM unless noted
[1] = tested on: SK-MEL-2 melanoma
[2] = tested on: EKVX NSCLC
[3] = tested on: SN12C renal
[4] = tested on: UO-31 renal
[5] = tested on: TK-10 renal
[6] = tested on: ACHN renal
[7] = tested on: CAKI-1 renal
[8] = tested on: A498 renal
[9] = tested on: MOLT-4 leukemia
[10] = tested on: CCRF-CEM leukemia

Measured: growth

Cc1ccc(N)c(S(=O)(=O)O)c1
inactive: [1] 84.3% | [2] 110% | [3] 100% | [4] 92.1% | [5] 128% | [6] 102% | [7] 90.8% | [8] 118% | [9] 83.6%

COc1cc(N)c2ncccc2c1Cl
inactive: [1] 96.7% | [2] 84.3% | [3] 91.5% | [4] 78.4% | [5] 93.6% | [6] 91.2% | [7] 95.8% | [8] 97.1% | [9] 93.3%

OCC(O)COc1ccc(Cl)cc1Cl (stereo not given)
inactive: [1] 97.4% | [2] 96.5% | [3] 95% | [4] 89.4% | [5] 101% | [6] 93.2% | [7] 96% | [8] 99% | [9] 99.2%

CCN(CC)CCCC(C)NC(=S)N/N=C(\C)c1ccccn1 (stereo not given)
inactive: [1] 83.6% | [2] 47.7% | [3] 35.9% | [4] 14.8% | [5] 48.4% | [6] 31.4% | [7] 20.1% | [8] 72.1%
active: [9] 9.05%

CC(=O)O[C@H]1CC[C@]2(C)C3=C(C(=O)C[C@H]2C1(C)C)[C@]1(C)CC[C@H]([C@H](C)CCC(=O)O)[C@@]1(C)CC3=O
inactive: [1] 95.3% | [2] 90.8% | [3] 106% | [4] 92.2% | [5] 98.4% | [6] 103% | [8] 84.9% | [10] 98.9% | [9] 98%

CCCCOC(=O)c1ccc(NC(=O)CCl)cc1
inactive: [1] 62.3% | [2] 86% | [3] 18.3% | [4] 57.9% | [5] 92% | [8] 99.2%
active: [6] -17.1% | [10] -15% | [9] 0.49%

CCOC(=O)c1c[nH][nH]c1=O
inactive: [1] 94.1% | [2] 116% | [3] 104% | [4] 93.7% | [5] 111% | [6] 106% | [8] 98.5% | [10] 107% | [9] 106%

CCCCCC#CC(=O)O
inactive: [1] 107% | [2] 99.8% | [3] 105% | [4] 81.5% | [5] 104% | [6] 97.1% | [8] 105% | [10] 102% | [9] 101%

c1ccc2[nH]c(Cc3nc4ccccc4[nH]3)nc2c1
inactive: [1] 121% | [2] 104% | [3] 107% | [4] 95.3% | [5] 122% | [6] 96.2% | [8] 98.5% | [10] 27.9% | [9] 110%

Nc1nnc2cc(F)ccc2n1
inactive: [1] 112% | [2] 96.9% | [3] 89.1% | [4] 85% | [5] 126% | [6] 99.4% | [8] 105% | [10] 107% | [9] 102%

OCC1CCC(O)C(CO)N1 (stereo not given)
inactive: [1] 129% | [2] 92.3% | [3] 103% | [4] 90.8% | [5] 121% | [6] 100% | [8] 91.5%

COC(=O)c1ccc([N+](=O)[O-])c(C)c1
active: [10] 4.56%
inactive: [1] 116% | [2] 109% | [3] 109% | [4] 79.9% | [5] 128% | [6] 97.1% | [8] 79.5% | [9] 112%

N#C/C(=C\c1ccc(C#N)cc1)C(=O)c1ccccc1
inactive: [1] 101% | [2] 109% | [3] 95.7% | [4] 89.1% | [5] 132% | [6] 101% | [8] 118% | [10] 92.9%

O=C(O)c1ccc(OCc2ccccc2)cc1
inactive: [1] 101% | [2] 110% | [3] 98.2% | [4] 89.6% | [5] 96.7% | [6] 94.3% | [7] 92.7% | [10] 104% | [9] 98%

CC1CCC(C)(C)c2ccccc21 (stereo not given)
inactive: [1] 106% | [2] 96.3% | [3] 99.5% | [4] 91.5% | [5] 104% | [6] 98.4% | [7] 96.5% | [9] 116%

Nc1ccc(F)c(Cl)c1F
inactive: [1] 108% | [2] 107% | [3] 104% | [4] 98.7% | [5] 108% | [7] 97.5% | [8] 95%

Clc1ccc(/C=C/c2ccccn2)cc1
inactive: [1] 103% | [2] 76.3% | [3] 108% | [4] 78.1% | [5] 99.3% | [6] 103% | [8] 77.3% | [9] 86.9%
active: [10] -56%

Oc1ccc(CCC2CCNc3ccccc32)cc1 (stereo not given)
inactive: [1] 86.7% | [2] 53.5% | [3] 86% | [4] 78.9% | [5] 93.2% | [6] 66.9% | [8] 69.2% | [9] 84.8%

CCNCC(C)(C)O
inactive: [1] 107% | [2] 99.6% | [3] 101% | [4] 83.6% | [5] 108% | [6] 110% | [7] 99.1% | [10] 106% | [9] 99.2%

Cn1c(=O)c2nc3c(=O)n(C)c(=O)n(C)c3nc2n(C)c1=O
inactive: [1] 110% | [2] 93.9% | [3] 106% | [4] 82.1% | [5] 128% | [6] 101% | [8] 126% | [10] 104% | [9] 84.9%

C[n+]1c(/C=C\C=C\N2CCCCC2)sc2ccccc21
active: [1] -51.1% | [2] 5.77% | [3] 7.71% | [10] 8.73% | [9] -9.41%
inactive: [4] 52.1% | [5] 22% | [6] 66.2% | [8] 43.5%

CSCCC(NC(=O)C(Cl)Cl)C(=O)O (stereo not given)
inactive: [1] 102% | [2] 90.2% | [3] 97.5% | [4] 96.3% | [5] 94.1% | [6] 101% | [8] 108% | [10] 97.7% | [9] 90.5%

BrCc1cccc(C[P+](c2ccccc2)(c2ccccc2)c2ccccc2)c1
inactive: [1] 70.4% | [2] 44.6% | [3] 57.7% | [4] 70.7% | [5] 90.8% | [6] 82.7% | [8] 84.1% | [10] 36.1% | [9] 84.9%

C=C(C)[C@@H]1CC[C@]2(CO)CC[C@]3(C)[C@H](CC[C@@H]4[C@@]5(C)CC[C@H](O)C(C)(C)[C@@H]5CC[C@]43C)[C@@H]12
inactive: [1] 82.1% | [2] 66.4% | [3] 47.5% | [4] 27.8% | [5] 51% | [6] 18.3% | [7] 72.6% | [10] 75.7% | [9] 71.1%

S=C=Nc1ccc2ccccc2c1
inactive: [1] 106% | [2] 103% | [3] 111% | [4] 85.1% | [5] 109% | [6] 100% | [7] 87.7% | [9] 98.1%

CC(C)c1ncc([N+](=O)[O-])n1C
inactive: [1] 127% | [2] 126% | [3] 109% | [4] 85.3% | [5] 114% | [6] 102% | [7] 94.4% | [10] 102% | [9] 104%

Cc1ccnc(Nc2nc3ccccc3[nH]2)n1
inactive: [1] 105% | [2] 104% | [3] 104% | [4] 104% | [5] 113% | [6] 106% | [10] 93.3% | [9] 92.4%

COc1ccc(Nc2cc(Cl)ccc2C(=O)O)cn1
inactive: [1] 115% | [2] 130% | [3] 93.2% | [4] 88.9% | [5] 156% | [6] 108% | [8] 90.9% | [10] 96.3% | [9] 93.5%

CC(=O)Nc1ncc(S(=O)(=O)c2ccc([N+](=O)[O-])cc2)s1
inactive: [1] 119% | [2] 114% | [3] 104% | [4] 79.4% | [5] 105% | [6] 115% | [10] 101%
